TDP-43 yeast inh – rescues yeast growth from TDP-43 toxicity | TDP-43 expressing yeast growth rescue, BacTiter-Glo, 24 h | Potency, µM (titrated, usually from 46.1 µM), for inactives: top-dose growth rescue (activation), most hits filed as activators | hit rate 1.8% among 410,000 | AID 652104; further: % of control where 0% means no effect; nearly all actives have a fitted effect of over 50% in size
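In this qHTS, compounds that restore growth of yeast expressing TDP-43 appear as activators. Cells (OD600=0.02, galactose medium, raffinose-pregrown) are incubated with compound 24 hr at 30 deg C and growth is quantified by BacTiter-Glo.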
Abeta yeast res – compounds reversing amyloid beta toxicity in yeast; yeast expressing A-beta42, growth rescue, OD600, 48 h; response scale: 0% DMSO, 100% iron-clioquinol control; Potency, µM (doses to about 46.1 µM), hits mostly activators; hit rate 0.063% among 410,000; AID 1347071; further: nearly all actives have a fitted effect of over 55% in size
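Growth rescue measured by 600 nm absorbance after 48 h yeast culture at 30 C with compound. Values normalized between DMSO and an equimolar ferric chloride plus clioquinol control.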
aSyn rescue – rescues yeast growth from alpha-synuclein toxicity; Yeast expressing alpha-synuclein, growth rescue, BacTiter-Glo, 24 h; Potency, µM (top dose mostly 46.1 µM), inactives show at the top dose growth rescue (activation), most hits filed as activators; hit rate 0.14% among 370,000; AID 652106; further: % of control where 0% means no effect; nearly all actives have a fitted effect of over 65% in size
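Readout is rescue of growth in alpha-synuclein-expressing yeast, so inhibitors of toxicity appear as activators. Growth after 24 hr at 30 deg C in galactose medium is quantified by luminescence.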
FUS suppressor – FUS proteinopathy suppression in yeast; AID 1347120; Potency, µM (doses to about 76.6 µM), most hits filed as activators; S. cerevisiae FUS-expressing, growth rescue, OD600, 24 h; hit rate 0.24% among 390,000;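 further: plate controls were DMSO vehicle for no effect and reference control for full effect; nearly all actives have a fitted effect of over 55% in size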
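FUS-expressing yeast, raffinose-pregrown, induced in 2% galactose minimal medium at OD 0.005; compounds in a dilution series, 24hr at 30C. Growth restoration read as absorbance at 600 nm. CP55940 positive control, DMSO negative.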
* = called active by the depositor; i = inactive; ? = inconclusive; nt = no result given; [ ] = remark or other dose. Compounds with a hit are over-represented: about 2.1% of the library has one in this group of screens. The call rests on the fitted dose curve; in most records, active means well fitted curve in the direction sought with a large enough effect; inconclusive means small, poorly fitted or top-dose-only effect, or another doubt; inactive means no such curve, though single readings can be large; an effect the other way counts as inactive or inconclusive. Potency means the concentration at half of the fitted maximal effect.

SMILES	TDP-43 yeast inh	Abeta yeast res	aSyn rescue	FUS suppressor
Cc1ccc(-c2ccnc3c(Br)c(C)nn23)cc1	17%	i	?	i
COc1ccc(S(=O)(=O)c2cn(CC(=O)Nc3cc(C)ccc3C)c3ccccc3c2=O)cc1	8%	i	nt	i
CCc1ccc(NC2CC(=O)N(CCc3ccc(OC)c(OC)c3)C2=O)cc1 (stereo not drawn)	18µM*	i	-6%	i
Cc1ccc(NC(=O)c2cc(S(=O)(=O)NCCC3=CCCCC3)ccc2F)cc1	22µM*	i	9%	nt
O=C(CCCn1ncn2c(cc3occc32)c1=O)N1CCc2ccccc2C1	20%	i	0%	i
C[C@@H]1CN([C@H](C)CO)C(=O)CCCn2nncc2CO[C@@H]1CN(C)S(=O)(=O)c1ccccc1F	16µM*	i	-4%	i
CCc1ccc(NC(=O)CC(NCc2cccnc2)C(=O)O)cc1 (stereo not drawn)	21%[9.22 µM]	i	nt	i
CCn1c(=O)c2cc(C(=O)Nc3cc(C)c(Cl)cc3OC)sc2c2ccccc21	-1%	i	nt	i
O=C(Nc1nnc(-c2ccc3c(c2)CCCC3)o1)c1ccccc1Cl	10µM*	i	?	i
COc1ccccc1CNC(=O)c1ccc(N2CCCC2)c(NC(=O)NCCC(C)C)c1	20%	i	nt	i
Cc1ccc(Cl)cc1N1CCN(C(=O)c2cc3ccc4cccnc4c3[nH]2)CC1	20µM*	i	nt	i
COc1cc2c(cc1OC)/C(=C/c1ccc(Br)cc1)C(=O)OC2	13µM*	i	16%	?
Cc1ccc(S(=O)(=O)CCC(=O)OCc2ccc(Cl)cc2)cc1	25µM*	i	13%	nt
Cc1cc(SCC(=O)NC(=O)NCc2ccco2)nc2c(C)cccc12	-9%	i	11µM*	?
COc1ccccc1-c1noc(-c2cccnc2)n1	11µM*	i	4%	i
O=S(=O)(c1ccc(F)cc1F)N1CCN(c2nc(-c3cccs3)nc3ccccc23)CC1	nt	nt	-1%	nt
CC(C)COc1ccc(C(=O)NCC2OCCc3ccccc32)cc1 (stereo not drawn)	26%	i	nt	i
O=C(Nc1ccccc1)OCCCc1ccccc1	?	i	1%	i
COc1ccc(Br)cc1/C=C/C(=O)Nc1ccc(C)cc1	16µM*	i	-16%	i
CC(=O)N1CCc2c(sc3c2c(=O)n(CCc2ccccc2)c(=O)n3CC(=O)Nc2ccc(C)c(F)c2)C1	7%	i	nt	i
COc1ccc(C2Nc3ccccc3C(=O)N2Cc2ccncc2)cc1COc1ccc(NC(C)=O)cc1 (stereo not drawn)	nt	nt	nt	i
O=C(Cc1ccc(-c2ccccc2)cc1)Nc1ccccn1	14µM*	i	-7%	i
COc1cc(C#Cc2c(-c3cncn3C)n(C)c3ccc(-c4ccc5cc[nH]c5c4)cc23)cc(OC)c1	20µM*	i	0%	?
Cc1c(NS(=O)(=O)c2ccccc2)cc(Cl)c(O)c1C	10µM*	i	6%	nt
CCC(C)C(=O)Nc1nnc(CCc2ccccc2)s1 (stereo not drawn)	20µM*	?	6%	i
SMILES	TDP-43 yeast inh	Abeta yeast res	aSyn rescue	FUS suppressor
Cc1cccc(OCCCC(=O)NNC(=O)c2ccccn2)c1	22µM*	?	?	i
CCn1c(/C=C2\C(=O)N(C)c3ccccc32)nc2ccccc2c1=O	?	i	1%	i
COc1ccc(-c2csc(C(O)c3ccc(F)cc3)n2)cc1OC (stereo not drawn)	22µM*	i	13%	i
CC(C)(C)C(c1nc2ccccc2[nH]1)n1c(-c2cc(Cl)cc(Cl)c2)nc2ccccc21 (stereo not drawn)	35µM*	?	-8%	i
COc1ccc(CCNc2ncnc3c2cnn3-c2cc(Cl)ccc2C)cc1	20µM*	i	nt	i
CCCC(=O)N1CCC1(C)C(=O)Nc1ccc(C)c(C)c1 (stereo not drawn)	5%	i	13%	i
Nn1c(SCC(=O)Nc2ccc(S(=O)(=O)Nc3nccs3)cc2)nnc1-c1ccco1	nt	nt	nt	i
NNC(=O)c1ccc(CSc2cccc3cccnc23)cc1	3%	i	-2%	i
Cc1ccc(CNC(=O)c2sc3nc4n(c(=O)c3c2C)CCCC4)cc1	13µM*	i	nt	i
Cc1ccc2c(c1)C(c1ccccc1)N(C(=O)c1ccc(S(=O)(=O)N3CCCC3)cc1)CC(=O)N2 (stereo not drawn)	5%	i	nt	25µM*
OC(c1ccccc1)c1nc(-c2cc(F)cc(F)c2)cs1 (stereo not drawn)	?	i	18%	i
Cc1c2cnn(CC(=O)Nc3cccc(C(F)(F)F)c3)c(=O)c2c(C)n1Cc1ccccc1Cl	26%	i	nt	i
